Source: PubChem BioAssay (NCI)
Compounds without any hit were thinned out: in the full panel of roughly 79,000, 15% have a hit. A number with no mark means an inactive call. Activity calls are given as the source filed them. Rule as the data show it: active = growth inhibition above about 70%; inactive = the rest.

Columns and labels:
[1] = NCI Yeast Anticancer Drug Screen. Data for the rad50 strain (AID 155);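 also: 0% = growth of vehicle-only cultures of the same strain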; settings: S. cerevisiae rad50 strain growth inhibition, stronger effect = higher value
Outline: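 A DNA repair-deficient yeast mutant serves as the test organism; compound-induced growth inhibition is calculated against vehicle-treated cells.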

[2] = NCI Yeast Anticancer Drug Screen. Data for the mec2-1 strain (AID 157); settings: S. cerevisiae mec2-1 strain, stronger effect = higher value
Outline: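 Cells of the genetically defined mec2-1 yeast strain are incubated with test compound. Inhibition of growth is calculated against vehicle-treated controls.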

[3] = NCI Yeast Anticancer Drug Screen. Data for the sgs1 mgt1 strain (AID 161);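 also: 0% = growth of cultures given vehicle only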; settings: S. cerevisiae sgs1 mgt1 strain, stronger effect = higher value
Outline: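 Genetically altered yeast, compound exposure, growth inhibition relative to vehicle.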

[4] = NCI Yeast Anticancer Drug Screen. Data for the cln2 rad14 strain (AID 165);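 also: 0% = growth equal to vehicle treated cultures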; settings: S. cerevisiae cln2 rad14 strain, stronger effect = higher value
Outline: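 The screen exposed genetically defined yeast (cln2 rad14) to test compounds and scored growth inhibition relative to vehicle-treated controls.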

[5] = NCI Yeast Anticancer Drug Screen. Data for the bub3 strain (AID 167); settings: S. cerevisiae bub3 mutant strain, stronger effect = higher value
Outline: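 Inhibition values come from growth of compound-treated mutant yeast normalised to vehicle-treated controls.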

[6] = NCI Yeast Anticancer Drug Screen. Data for the mlh1 rad18 strain (AID 175); settings: S. cerevisiae mlh1 rad18 strain growth inhibition, stronger effect = higher value
Outline: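 Compound-treated yeast growth, normalised to vehicle controls. Strain bears defined DNA repair mutations.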

[7] = at 5.0 µM (retest, dose inferred, filed as 0.5)
[8] = at 50.0 µM (retest, dose inferred, filed as 5.0)

Structure (SMILES)	growth inhibition [1, 7]	growth inhibition [1, 8]	growth inhibition ([1]; at 50.0 µM)	growth inhibition [2, 7]	growth inhibition [2, 8]	growth inhibition ([2]; at 50.0 µM)	growth inhibition [3, 7]	growth inhibition [3, 8]	growth inhibition ([3]; at 50.0 µM)	growth inhibition [4, 7]	growth inhibition [4, 8]	growth inhibition ([4]; at 50.0 µM)	growth inhibition [5, 7]	growth inhibition [5, 8]	growth inhibition ([5]; at 50.0 µM)	growth inhibition [6, 7]	growth inhibition [6, 8]	growth inhibition ([6]; at 50.0 µM)
O=C1OC(c2ccccc2)CC1Cc1ccccc1 (stereo not given)	-10%	-15%	1.7%	-32%	3%	-0.25%	-2%	8%	-12.9%	9%	-5%	-6.55%	-2%	6%	29.1%	-17%	-21%	-33.8%
COc1ccc2nc3cc(Cl)ccc3c(NCCNc3c4ccc(Cl)cc4nc4ccc(OC)cc34)c2c1	34%	97% (active)	98.5% (active)	26%	97% (active)	92.8% (active)	20%	99% (active)	96.2% (active)	37%	90% (active)	98.4% (active)	16%	97% (active)	99.2% (active)	28%	97% (active)	97.3% (active)
CC(=O)OCc1ccc(O)c2ncccc12	-127%	74% (active)	95.7% (active)	-49%	83% (active)	94% (active)	-51%	45%	54.2%	-44%	75% (active)	41%	-56%	74% (active)	67.1%	-103%	54%	55%
C[CH2][Sn]([CH2]C)([O]C(=O)c1cccc(OC)c1)[O][Sn]([CH2]C)([CH2]C)[O]C(=O)c1cccc(OC)c1	31%	69%	59.5%	30%	79% (active)	39.2%	36%	76% (active)	37.5%	30%	58%	40.8%	30%	86% (active)	37.5%	40%	74% (active)	56.5%
O=S(=O)(O)SCCNCCCCCC1CCCCC1	20%	87% (active)	15.3%	27%	94% (active)	22.5%	19%	83% (active)	65.5%	32%	71% (active)	18.6%	17%	95% (active)	52.2%	34%	93% (active)	30.6%
